Source: PubChem BioAssay
LANA DNA inh – KSHV C-LANA DNA binding inhibition; 340,000 tested, 0.078% active; inhibition, % at 9 µM; MBP-C-LANA/FAM-LBS DNA binding, fluorescence polarization;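 active = highest replicate inhibition at or above 60% at 9 µM, even if other replicates fall short; inactive = all replicates below 60% inhibition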;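 note: 0% = neutral control wells and 100% = 4 µM acridine orange control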
LANA-H2A inh – blocks KSHV LANA binding to histone H2A/H2B; Q9QR71; cell-free LANA-H2A/H2B peptide, fluorescence polarization; inhibition, % (test concentration not listed); 320,000 tested, 0.6% active; AID 2629; in the data active = inhibition mostly above about 10%, no sharp cut-off; inactive = mostly below about 6.7%
cardiac RTF act – cardiac RTF calcium sensitization | P19429+P45379 | 340,000 tested, 0.24% active | activation, % at 7.2 µM | IANBD-labeled TnC RTF fluorescence at EC20 calcium; 0% EC20 calcium, 100% full calcium;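 active = activation above the mean over all tested compounds plus 3 SD, cut at about 30% in these data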;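 note: rise in fluorescence read as greater calcium sensitivity of cardiac thin filaments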
Keap1 Nrf2 FP – disrupts human Keap1 binding to Nrf2 peptide. Q14145. Keap1 Kelch-Nrf2 peptide fluorescence polarization, 1536-well. inhibition, % at 9.4 µM. 340,000 tested, 0.15% active. AID 504523; in the data active = inhibition above about 12%;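 note: human Keap1 Kelch domain with fluorescein labeled Nrf2 9mer peptide probe; 0% = neutral control wells and 100% = peptide positive control; higher means more block of Keap1 binding to Nrf2 peptide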
Cardiac RTF inh – cardiac RTF calcium desensitization; IANBD-labeled cardiac RTF, Ca2+ fluorescence; inhibition, % at 7.15 µM; 340,000 tested, 0.12% active; P19429+P45379;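 active = inhibition above the mean inhibition of all tested compounds plus 3 SD, cut at about 17% in these data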;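 note: assay run at fixed EC70 calcium of 1.6 mM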
An asterisk follows results filed as active; i = inactive; / = no result given; + = active, no number. Rows were chosen to be rich in hits. Some 1% of all compounds tested hit in one or more screens of this group.

SMILES | LANA DNA inh | LANA-H2A inh | cardiac RTF act | Keap1 Nrf2 FP | Cardiac RTF inh
CC1C2CC(C(CN(C)C)/C2=N/O)C1(C)C (stereo not given) | 1 | 66* | 4 | 4 | -6
O=C1N[C@@H](Cc2c[nH]c3ccccc23)C(=O)N[C@H]1Cc1ccccc1 | 2 | / | -8 | -9 | -1
CNC(=O)COC(=O)c1cc(F)c(F)cc1Cl | 1 | 20* | 6 | -5 | -4
COC(=O)c1c(NC(=O)CCl)sc(C(=O)N2CCOCC2)c1C | 2 | 1 | 10 | 3 | 7
COc1ccc(S(=O)(=O)N2CCC(Nc3ccccc3Cl)CC2)cc1 | 1 | 38* | 1 | -4 | -2
CCCn1nc(NC(=O)c2ccncc2)c2cc3ccccc3nc21 | 0 | 2 | 4 | -4 | -4
COc1cc2[nH]c(=O)n(C3CCCCC3)c(=O)c2cc1OC | 0 | 5 | 4 | -1 | 1
CC(=O)c1cccc(N(C(=O)CNC(=O)c2ccco2)C(C(=O)NC2CCCC2)c2ccco2)c1 (stereo not given) | 0 | 1 | 0 | -6 | -9
O=C1OCc2ccc(NC(=O)C3CC3)cc21 | 84* | -3 | 3 | 2 | -1
CCCCN(C)CC(O)Cn1cc(/C=C/C(=O)c2cccs2)c2ccccc21 (stereo not given) | -6 | + | 19 | -29 | -22
CCOC(=O)C1CCN(C(=O)c2cc(S(=O)(=O)N3CCCCCC3)ccc2OC)CC1 | 1 | 2 | -6 | -3 | -6
CS(=O)(=O)c1ccc(C(=O)N(Cc2ccccc2)c2ccccc2)cc1 | 0 | 2 | -1 | -1 | -4
CCOC(=O)c1cc(C(C)(C)C)nc(SC)c1C#N | 1 | 30* | 3 | -3 | 1
Cc1nc2ccc(Cl)cc2nc(C)/c1=N\O | 13 | 0 | 34* | -21 | 3
Cc1cccc(N(Cc2ccccc2)C(=O)c2ccc(S(C)(=O)=O)cc2)c1 | 2 | 23* | -3 | 3 | -6
CC(NC(=O)c1ccccc1Cl)C(=O)OCc1cn2cc(Cl)ccc2n1 (stereo not given) | 3 | 3 | -3 | 3 | -11
COc1ccccc1/C=C/C(=O)OCC(=O)c1cc(C)n(C)c1C | -1 | + | -4 | -3 | -6
O=C(CS(=O)c1ccc(F)cc1)Nc1ccccc1Cl (stereo not given) | 1 | 13* | 5 | -5 | -5
COCCNC(=O)/C(C#N)=C/c1ccc(N2CCOCC2)o1 | -38 | -32 | 61* | -132 | -54
CCN(C(=O)C(C)N1C(=O)/C(=C/c2ccco2)SC1=S)C1CCS(=O)(=O)C1 (stereo not given) | 6 | 1 | -6 | -3 | -5
CCn1cc(C(=O)Nn2cnnc2)c(=O)c2ccc(C)nc21 | -1 | 3 | -2 | 4 | -7
CN1CCN(C(=O)c2cccc(NS(=O)(=O)c3ccc(Br)cc3)c2)CC1 | 0 | 1 | 2 | 0 | 2
CN1CCN(C2=Nc3ccccc3Oc3ccc(Cl)cc32)CC1 | -1 | 14* | 6 | 1 | 0
CCCN1CCc2c(sc(NC(=S)NC(=O)c3ccccc3)c2C#N)C1 | -3 | 1 | 31* | -43 | -60
Cc1ccc(S(=O)(=O)c2c(C)nn(C(C)(C)C)c2OC(=O)c2ccco2)cc1 | 0 | 15* | -5 | 1 | 0
SMILES | LANA DNA inh | LANA-H2A inh | cardiac RTF act | Keap1 Nrf2 FP | Cardiac RTF inh
CC(Sc1nnc(Cc2ccccc2)o1)C(=O)Nc1ccccc1[N+](=O)[O-] (stereo not given) | 0 | / | -3 | -3 | 5
CC1CCN(S(=O)(=O)c2ccc(NC(=O)Cc3ccc(S(=O)(=O)N4CCOCC4)s3)cc2)CC1 | -1 | + | -3 | -7 | 1
Cc1nc(C(=O)N2CCc3c([nH]c4ccccc34)C2c2ccccn2)cs1 (stereo not given) | 0 | 0 | 3 | -2 | -5
O=C1Nc2ccccc2/C1=C/c1cccnc1 | 4 | 0 | 7 | -11 | -3
O=c1cc2oc3cc(O)c(O)cc3c(-c3ccccc3O)c-2cc1O | 146* | / | 51* | 49* | -23
CCOC(=O)c1ccc(N=c2scc(C)n2CC)cc1 | 0 | 43* | 5 | -2 | 0
Cc1cc(/C=C2\SC(=S)N(Cc3ccco3)C2=O)c(C)n1-c1cccnc1 | 7 | / | 89* | -3 | -86
O=C1C(=O)N(CNc2ccccn2)c2ccccc21 | -3 | 0 | -3 | 1 | -6
O=C(CCN1C(=O)/C(=C\c2ccco2)SC1=S)Nc1ccc(C(=O)O)c(O)c1 | 83* | 2 | -8 | -2 | 6
CCn1c(=O)c(CCC(=O)N2CCN(c3ccccn3)CC2)c(C)c2c(C)nn(-c3ccccc3)c21 | -2 | 2 | -4 | 0 | 0
S=C(Nc1ccccc1Cl)N1CCN(c2ccccn2)CC1 | 5 | -2 | 7 | 1 | -9
O=C(C1=C(O)C(=O)N(CCN2CCOCC2)C1c1ccc(F)cc1)c1cc2ccccc2o1 (stereo not given) | -1 | -7 | 4 | -7 | -5
COc1ccc2[nH]c3c(c2c1)CCNC3C1CC=C(C)CC1 (stereo not given) | -1 | -10 | -3 | -2 | -5
CCOC(=O)c1oc2cc(O)ccc2c(=O)c1-c1ccccc1OC | 0 | 5 | 6 | -5 | -13
COc1ccc(CCn2c(C)nc3c(c(=O)c4ccccc4n3C)c2=O)cc1 | -2 | 11* | 5 | -2 | -4
Cc1ccccc1C1CC(c2ccc(F)cc2)Nc2nc(N)nn21 (stereo not given) | -4 | 3 | -3 | -2 | -14
CN1C2CCC1/C(=C/c1cccn1C)C(=O)/C2=C\c1cccn1C | -78 | -132 | 367* | -262 | -290
Cc1ccc(N2C(=O)[C@@H]3[C@H](C2=O)C2CCCN2[C@@H]3C(=O)c2ccccc2)cc1 (stereo not given in full) | 10 | 2 | 31* | -2 | -23
Cc1ccc(C)c(NC(=O)CSc2cccc3cccnc23)c1 | 2 | 17* | -3 | -3 | -3
CCN(CC)CCN1C(=O)C(O)=C(C(=O)c2ccc(C)o2)C1c1ccccn1 (stereo not given) | / | 16* | / | / | /
N#CC1=C(N)OC2=C(CC/C2=C\c2ccccc2Cl)C1c1ccccc1Cl (stereo not given) | 5 | -7 | 38* | -10 | -37
CCCCC(=O)Nc1ccc(NC(=O)c2ccco2)cn1 | -2 | 11* | -3 | -7 | 0
CCc1c(N)nc(N)nc1Nc1ccccc1Cl | 1 | / | -5 | -5 | -6
Cc1ccc(CNC(=O)CCS(=O)(=O)c2ccc(C)cc2)cc1 | -6 | -3 | 0 | 1 | -1
O=c1[nH]c(CO)nc2c1oc1ccccc12 | -1 | 4 | 4 | -2 | -19
CCCN1C=CC(=CC=C(C#N)C#N)C=C1 | -28 | -28 | 42* | -102 | -48
CCC(C(=O)NC1CC1)n1nc(C)c2c(C)n(-c3ccccc3)nc2c1=O (stereo not given) | 0 | 19* | -1 | -7 | -3
